In ChEMBL document CHEMBL4888484, “Replenishing the malaria drug discovery pipeline: Screening and hit evaluation of the MMV Hit Generation Library 1 (HGL1) against asexual blood stage Plasmodium falciparum ,using a nano luciferase reporter read-out” (2022):
The whole screen tested about 150,000 compounds, of which about 540 (0.36%) showed an effect of 50% or more. What follows is part of a selection rich in strong results, with near analogues and random picks from the rest.

What follows are compounds tested on Plasmodium falciparum (assay: Primary screen in NF54 nanoGlo assay, in single point, at 2uM, 72h; a lower Z score goes with more inhibition). Details: timepoint 72 hour.
Format: functional, Erythrocyte

SMILES | % Inhibition [%] | Z score
O=C(C1CCC1c1ccc(F)cc1)N1CCCC(c2nc3ccc(F)cc3o2)C1 (centres undefined) | -10 | 1.06
COc1cc(-c2cc(-c3cccnc3)c3c(ccc4ccccc43)n2)cc(Cl)c1O | 18 | -2.48
CC(C)(C)OC(=O)N1CC(OC(=O)CC2(CS(C)(=O)=O)CC2)C1 | -13 | 1.78
O=C(Nc1cccc2cccnc12)c1cscn1 | 9 | -1.21
COC(=O)c1cn(Cc2cccnc2)cc2c(O)nnc1-2 | 0 | -0.02
CCc1ncnc(N2CC[C@H](Cc3nnn[nH]3)C2)c1F | -13 | 1.77
CC(=O)Nc1ccc(C)cc1S(=O)(=O)N1CC=C(c2c(C)n(Cc3ccc(Cl)cc3)c3ccccc23)CC1 | -14 | 1.87
COCCCn1c(NS(=O)(=O)c2ccccc2)c(S(=O)(=O)c2ccc(C)cc2)c2nc3ccccc3nc21 | 43 | -9.12
Cc1cc(N(C)CCC2CC2)nc([C@H](C)N(C)CCC2CC2)n1 | 59 | -9.38
CCOc1cc(CNc2cccc3ccccc23)cc(Br)c1OCC(=O)NC(C)(C)C | 56 | -9.96
Cc1nncn1C1CCN(S(=O)(=O)c2ccc(Cl)cc2)CC1 | -11 | 1.89
N#Cc1nccnc1N[C@H]1CCCN(CC(F)(F)F)C1 | -11 | 1.83
Oc1ccc2cc(CN3CCC[C@H](CN4CCCC4)C3)ccc2c1 | 97 | -3
COc1ccc(CN(Cc2nnn(C)n2)C2CCCCC2)cc1OC | -7 | 1.05
CCOc1cccc(C(=O)N[C@H]2CCN(Cc3ccccn3)C[C@@H]2O)c1 | 2 | -0.4
COC(C)(C)CCC[C@H](C)CCNCC(C)(C)N1CCOCC1 | 1 | -0.18
O=C1CCC(C(=O)N2CCC[C@H]2c2ccncc2)=NN1c1ccccc1 | 67 | 1.73
COc1cc(C(=O)Nc2scnc2C)cc(OC)c1OC | 45 | 0.11
COc1cc(C)c2[nH]c3c(c(=O)c2c1)CN(CC(=O)Nc1ccc2c(c1)OCO2)CC3 | 44 | -0.61
Cc1nc(-c2c(C)c(C)nn(C)c2=O)sc1C(=O)NC[C@H](C)N1CCc2ccccc21 | 31 | -3.46
O=C(Cn1nnc2ccccc21)N(Cc1cccnc1)C1(C(=O)Nc2ccc(N3CCOCC3)cc2)CCCCC1 | 2 | -0.25

SMILES | % Inhibition [%] | Z score
COc1c(C)cc(C(=O)[C@H]2CCCN(c3cc(N)ncn3)C2)cc1C | 78 | -15.48
CN(C)S(=O)(=O)N1CCC2(CCC(=O)N(CCc3ccccn3)C2)CC1 | -12 | 1.7
COc1ccc(-c2cc3n(n2)C[C@@](C)(C(=O)NCc2ccccc2OC)N(c2cccc(OC)c2)C3=O)cc1 | 51 | -8.04
COc1ccc(Cl)cc1[C@H](C)NCc1nncn1C1CC1 | -13 | 2.01
Cc1cccc(S(=O)(=O)Nc2ccc3nc(NC(=O)c4ccccc4)sc3c2)c1 | 37 | -0.65
Cc1ccc(S(=O)(=O)NCCn2c3ccccc3c3c(C)cc(C)nc32)cc1 | -5 | 0.73
COCC1(CNC(=O)CNC(C)=O)CCCC1 | -5 | 0.85
NC(=NCc1ccc(Cl)cn1)N1CCN(c2nccs2)CC1 | -4 | 0.42
COC(=O)CC(C)NC(=O)CC(C)NC(=O)C1CCCC1 (centres undefined) | -9 | 1.14
Cc1ccc(N2COc3cc4c(cc3C2)OCO4)cc1C | -10 | 1.51
CCOc1ccc2nc(CN(C)[C@@H]3CCCC[C@@H]3O)ccc2c1 | -18 | 1.9
COc1ccc(NS(=O)(=O)c2c(C)noc2C)cn1 | 3 | -0.47
CN1CCC(N2CCC[C@H]2c2nc(-c3ccc(F)cn3)no2)CC1 | 15 | -1.76
Cc1ccccc1C(=O)N1C(C(=O)NC(C)c2ccccc2)COC12CCN(C(=O)CC(C)(C)C)CC2 (centres undefined) | -5 | 0.47
CC(C)(C)n1cnc(C(=O)N2CCCC23CCCCC3)n1 | 0 | -0.06
COc1ccc2[nH]c3c(c2c1)CCN(C(=O)c1ccc(C)c(C)c1)[C@@H]3c1ccccc1OC | 84 | -11.27
Cc1cc(C)c2nc(N3CCC(C(=O)NC4CCCCCC4)CC3)sc2c1 | -8 | 1.22
COc1ccc(C2=CN(CC(=O)c3ccc(Cl)cc3)C3=CCCCCN23)cc1 | 37 | -3.83
COc1cc(F)c(C(C)NC2C[C@@H]3COC[C@H]23)cc1OC (some centres undefined) | -1 | 0.15
O=C(c1cncc(N2CCOCC2)c1)N1CCn2c1nc1ccccc12 | -9 | 1.5
Cc1nnc(C(C)NC(=O)C2(C)CCCN(C(=O)c3ccccc3)C2)o1 (centres undefined) | -7 | 0.99
